Results filed as inconclusive are left out. Active and inactive are the calls of the source. Unless noted, calls follow the shape of the full dose curve.
Assays:
[1] = Nuclear factor erythroid 2-related factor 2/antioxidant responsive element (Nrf2/ARE) small molecule agonists: qHTS cell viability counter screen in human keratinocytes (AID 1919968; active = well fitted curve in the direction sought with a large enough effect in the repeat runs; an effect the other way counts as inactive or inconclusive; also: nearly all actives have a fitted effect of over 55% in size; also: potency is read from the fitted curve at half-maximal effect)
Procedure, shortened: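 HaCaT ARE reporter line, 1,500 cells/well; 5 h settle, 37 C/5% CO2; cpd in DMSO pinned; 23 h exposure; CellTiter-Fluor, 1 h; fluorescence.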

[2] = molecular target: Gonadotropin-releasing hormone receptor (Homo sapiens) (UniProt P30968); assay: Human gonadotropin-releasing hormone receptor (GnRHR) small molecule agonists, calcium flux assay in GnRHR-HEK293 cells (AID 1920063); also: nearly all actives have a fitted effect of over 35% in size
Sequence of Gonadotropin-releasing hormone receptor (Homo sapiens) (P30968 whole entry, looked up): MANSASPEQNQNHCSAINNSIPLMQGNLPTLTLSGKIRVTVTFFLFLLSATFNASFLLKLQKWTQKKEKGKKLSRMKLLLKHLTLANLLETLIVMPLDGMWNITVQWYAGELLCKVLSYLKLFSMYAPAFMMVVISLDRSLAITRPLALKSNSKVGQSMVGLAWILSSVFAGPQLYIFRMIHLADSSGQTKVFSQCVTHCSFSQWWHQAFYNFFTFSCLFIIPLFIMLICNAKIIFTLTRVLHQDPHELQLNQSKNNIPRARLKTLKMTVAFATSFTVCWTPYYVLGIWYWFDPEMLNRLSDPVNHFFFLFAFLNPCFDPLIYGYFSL
Procedure, shortened: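 GnRHR-HEK293, 1500 cells/well, 18 h 37 C/5% CO2; Ca dye 1 h 37 C; cpd pinned (DMSO), agonist mode; kinetic FL 480/540, 3 min, 1 s reads; 15 conc, n=3.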

[3] = molecular target: KiSS-1 receptor (Homo sapiens) (UniProt Q969F8); assay: Human kisspeptin (KISS1R) small molecule agonists, calcium flux assay in KISS1R-HEK293 cells (AID 1920064; active = well fitted curve in the direction sought with a large enough effect in the repeat runs; an effect the other way counts as inactive or inconclusive)
Sequence of KiSS-1 receptor (Homo sapiens) (Q969F8 whole entry, looked up): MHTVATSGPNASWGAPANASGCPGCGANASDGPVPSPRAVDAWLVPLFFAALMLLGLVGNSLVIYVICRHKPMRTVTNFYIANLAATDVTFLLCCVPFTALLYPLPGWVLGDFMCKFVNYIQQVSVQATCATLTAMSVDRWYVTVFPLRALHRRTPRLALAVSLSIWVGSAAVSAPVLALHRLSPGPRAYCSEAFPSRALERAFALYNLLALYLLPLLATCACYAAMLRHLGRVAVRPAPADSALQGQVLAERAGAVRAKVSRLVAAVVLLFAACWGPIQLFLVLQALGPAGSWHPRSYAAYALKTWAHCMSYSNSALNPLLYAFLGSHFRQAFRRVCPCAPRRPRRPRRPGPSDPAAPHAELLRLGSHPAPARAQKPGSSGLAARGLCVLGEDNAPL
Procedure, shortened: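 Stable human KISS1R HEK293 line; 18 h plating, 37 C/5% CO2; calcium dye 1 h 37 C; compound pin transfer; kinetic fluorescence Ex/Em 480/540, 3 min.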

[4] = G protein-coupled receptor (GPCR) small molecule agonists, calcium flux assay: HEK293 wild type cell line counter screen (AID 1920065)
Procedure, shortened: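 Kinetic fluorescence at Ex/Em 480/540, recorded every second over 3 min, served as the read-out after compound addition. Each compound was tested at 15 concentrations in triplicate on cells pre-loaded with calcium dye for 1 h.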

[5] = p53 small molecule agonists, cell-based qHTS assay with human liver microsomes: qHTS cell viability counter screen (AID 1963579); also: nearly all actives have a fitted effect of over 45% in size; also: potency is read from the fitted curve at half-maximal effect
Procedure, shortened: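 Luminescent CellTiter-Glo read-out, 30 min at room temperature, gauged cytotoxicity in p53RE-bla cells exposed 16 h at 37 C to DMSO-dissolved compounds with metabolic activation by human liver microsomes and NADPH, each 0.5 mg/mL final.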

[6] = p53 small molecule agonists, cell-based qHTS assay with rat liver microsomes: qHTS cell viability counter screen (AID 1963580); also: nearly all actives have a fitted effect of over 45% in size
Procedure, shortened: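 Intracellular ATP, by CellTiter-Glo luminescence, defines viability. HCT-116 p53RE-bla cells, 4,000 per well, were compound-treated in the presence of rat liver microsomes and NADPH for 16 h at 37 C.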

[7] = molecular target: 5-hydroxytryptamine receptor 2A (Homo sapiens) (UniProt P28223); assay: 5-hydroxytryptamine receptor 2A (HTR2A) small molecule agonists, cell-based qHTS assay (AID 1963587); also: nearly all actives have a fitted effect of over 30% in size
Sequence of 5-hydroxytryptamine receptor 2A (Homo sapiens) (P28223 whole entry, looked up): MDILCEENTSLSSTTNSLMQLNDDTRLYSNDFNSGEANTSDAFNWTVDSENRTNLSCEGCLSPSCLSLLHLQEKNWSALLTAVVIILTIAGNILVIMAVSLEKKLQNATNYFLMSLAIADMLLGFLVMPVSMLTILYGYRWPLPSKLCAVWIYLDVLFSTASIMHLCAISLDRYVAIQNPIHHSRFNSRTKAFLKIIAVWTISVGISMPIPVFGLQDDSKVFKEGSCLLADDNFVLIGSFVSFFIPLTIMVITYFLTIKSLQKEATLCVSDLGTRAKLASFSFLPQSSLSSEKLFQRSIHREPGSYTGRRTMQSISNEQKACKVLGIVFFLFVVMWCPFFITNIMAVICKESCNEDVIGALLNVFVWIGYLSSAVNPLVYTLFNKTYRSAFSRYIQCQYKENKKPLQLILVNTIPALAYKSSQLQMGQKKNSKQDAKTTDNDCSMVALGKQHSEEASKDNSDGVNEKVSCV
Procedure, shortened: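 Kinetic calcium-flux fluorescence (2 min, 1 sec intervals) after compound addition in agonist mode. HTR2A-CHO cells were cultured 18 h, then dye-loaded 1 h at 37 C.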

[8] = molecular target: Muscarinic acetylcholine receptor M1 (Homo sapiens) (UniProt P11229); assay: Cholinergic receptor muscarinic 1 (CHRM1) small molecule antagonists, cell-based qHTS assay (AID 1963588); also: nearly all actives have a fitted effect of over 40% in size
Sequence of Muscarinic acetylcholine receptor M1 (Homo sapiens) (P11229 whole entry, looked up): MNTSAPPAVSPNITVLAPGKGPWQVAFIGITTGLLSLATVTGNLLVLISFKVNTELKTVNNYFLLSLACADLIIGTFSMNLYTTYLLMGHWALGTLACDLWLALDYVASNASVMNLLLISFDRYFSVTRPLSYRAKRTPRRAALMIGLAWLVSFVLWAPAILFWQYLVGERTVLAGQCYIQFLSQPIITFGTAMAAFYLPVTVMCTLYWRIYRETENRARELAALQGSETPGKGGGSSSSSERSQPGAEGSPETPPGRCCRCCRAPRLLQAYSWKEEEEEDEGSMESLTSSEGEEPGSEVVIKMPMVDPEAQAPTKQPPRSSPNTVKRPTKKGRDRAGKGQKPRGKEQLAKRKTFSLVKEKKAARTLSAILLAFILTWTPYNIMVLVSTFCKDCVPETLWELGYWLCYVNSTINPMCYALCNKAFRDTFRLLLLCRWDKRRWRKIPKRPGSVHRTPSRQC
Procedure, shortened: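 CHRM1-CHO calcium-flux assay, antagonist mode. Cells were seeded 18 h, dye-loaded 1 h at 37 C and given compound for 5 min at RT, then acetylcholine was added at 50nM. FDSS fluorescence was read 3 min; 15 concentrations, three runs.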

[9] = molecular target: Muscarinic acetylcholine receptor M1 (Homo sapiens) (UniProt P11229); assay: Cholinergic receptor muscarinic 1 (CHRM1) small molecule agonists, cell-based qHTS assay (AID 1963589); also: nearly all actives have a fitted effect of over 35% in size
Procedure, shortened: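 Human M1 in stable CHO line; 18 h plating, 1 h dye load 37 C; cpd added (agonist mode); Ca2+ fluorescence kinetic read, 1 s intervals; 15 conc, 3 runs.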

[10] = cAMP Responsive Elements (CRE) small molecule agonists, cell-based qHTS assay (AID 1963590)
Procedure, shortened: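 HEK 293T CRE-bla, 2,000 cells/well, 18 h preincubation 37 C/5% CO2; cpds (DMSO) pinned, 3 h; LiveBLAzer B/G FRET substrate, 2 h RT.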

[11] = cAMP Responsive Elements (CRE) small molecule antagonists, cell-based qHTS assay (AID 1963591; active = well fitted inhibition curve with a large enough effect in the signal ratio in the repeat runs, not every such curve was filed as active; the % refers to the signal ratio)
Procedure, shortened: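 Beta-lactamase reporter read by FRET substrate (LiveBLAzer B/G) after 2 h at room temperature. CRE-bla HEK293T cells had received compound plus 0.25 uM (final) NKH477 for 3 h at 37 °C.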

[12] = molecular target: Beta-2 adrenergic receptor (Homo sapiens) (UniProt P07550); assay: Adrenergic beta2 receptor (ADRB2) small molecule antagonists, cell-based qHTS assay (AID 1963592); also: series mostly up to about 92 µM; nearly all actives have a fitted effect of over 50% in size
Sequence of Beta-2 adrenergic receptor (Homo sapiens) (P07550 whole entry, looked up): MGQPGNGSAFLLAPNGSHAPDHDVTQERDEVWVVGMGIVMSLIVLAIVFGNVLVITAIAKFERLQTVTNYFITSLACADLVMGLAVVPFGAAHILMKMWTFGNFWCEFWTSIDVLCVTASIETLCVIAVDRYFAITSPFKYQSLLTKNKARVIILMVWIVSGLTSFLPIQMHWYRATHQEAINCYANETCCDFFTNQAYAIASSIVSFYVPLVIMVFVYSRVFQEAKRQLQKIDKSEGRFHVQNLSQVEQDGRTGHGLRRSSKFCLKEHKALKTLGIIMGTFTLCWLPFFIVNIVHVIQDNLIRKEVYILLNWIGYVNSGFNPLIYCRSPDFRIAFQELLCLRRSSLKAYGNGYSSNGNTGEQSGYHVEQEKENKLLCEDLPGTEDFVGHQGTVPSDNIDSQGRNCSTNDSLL
Procedure, shortened: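 Cells (CHO, stable ADRB2 overexpression) incubated 18-20hr at 37C; compounds added from DMSO; agonist mix (1nM isoproterenol, 100uM IBMX, 25uM Ro-20-1724) added; 0.5hr RT; d2-cAMP and anti-cAMP-cryptate added; 1hr RT; 665/615 nm read.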

[13] = molecular target: D(2) dopamine receptor (Homo sapiens) (UniProt P14416); assay: Dopamine D2 receptor (DRD2) small molecule agonists, cell-based qHTS assay (AID 1963594); also: nearly all actives have a fitted effect of over 35% in size
Sequence of D(2) dopamine receptor (Homo sapiens) (P14416 whole entry, looked up): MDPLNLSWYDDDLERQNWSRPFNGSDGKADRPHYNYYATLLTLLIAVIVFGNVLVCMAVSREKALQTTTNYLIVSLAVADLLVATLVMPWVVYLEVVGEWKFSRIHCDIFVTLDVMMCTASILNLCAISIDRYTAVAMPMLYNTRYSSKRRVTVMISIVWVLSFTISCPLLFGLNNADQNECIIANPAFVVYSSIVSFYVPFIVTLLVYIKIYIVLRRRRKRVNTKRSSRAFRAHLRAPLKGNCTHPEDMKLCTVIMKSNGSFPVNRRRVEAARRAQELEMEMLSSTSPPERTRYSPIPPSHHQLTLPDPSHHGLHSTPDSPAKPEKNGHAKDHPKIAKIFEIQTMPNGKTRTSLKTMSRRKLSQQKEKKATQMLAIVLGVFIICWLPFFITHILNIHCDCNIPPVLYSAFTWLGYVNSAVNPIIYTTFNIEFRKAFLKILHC
Procedure, shortened: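 cAMP accumulation in DRD2-HEK293 cells measured by HTRF after 1 h detection; compounds added 10 min before NKH477 (200nM […]) forskolin-analogue stimulation, 30 min at room temperature, with Ro20-1724 present at 0.1 mM final.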

[14] = molecular target: D(2) dopamine receptor (Homo sapiens) (UniProt P14416); assay: Dopamine D2 receptor (DRD2) small molecule antagonists, cell-based qHTS assay (AID 1963595; active = well fitted inhibition curve with a large enough effect in the signal ratio in the repeat runs, with a control signal flat; the % refers to the signal ratio)
Procedure, shortened: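 In this cell-based antagonist screen, compounds act for 10 min at room temperature before a 30 min challenge with 12 nM quinpirole and 200 nM NKH477. cAMP is quantified by HTRF competition in DRD2-HEK293 cells containing 0.1 mM Ro20-1724.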

[15] = p53 small molecule agonists, cell-based qHTS assay: qHTS cell viability counter screen (AID 1963581); also: nearly all actives have a fitted effect of over 45% in size
Procedure, shortened: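 HCT-116 p53RE-bla cells, 4,000/well, plated 5 h before compound pin transfer; 16 h at 37 C; bla substrate 2 h RT; then CellTiter-Glo, 30 min RT, luminescence.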

[16] = molecular target: 5-hydroxytryptamine receptor 2A (Homo sapiens) (UniProt P28223); assay: 5-hydroxytryptamine receptor 2A (HTR2A) small molecule antagonists, cell-based qHTS assay (AID 1963586); also: nearly all actives have a fitted effect of over 45% in size
Procedure, shortened: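 Antagonist-mode intracellular calcium assay: DOI (4 nM) added after 5 min compound pre-incubation at room temperature to dye-loaded HTR2A-CHO cells. Fluorescence followed for 3 min, sampled every second.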

[17] = p53 small molecule agonists, cell-based qHTS assay with human liver microsomes (AID 1963577);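 also: p53 response element beta-lactamase reporter cells with liver microsomes plus NADPH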
Procedure, shortened: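 p53RE-bla cells; 5 h settle, 37 C/5% CO2; cpd + HLM 0.5 mg/mL + NADPH 0.5 mg/mL (final); 16 h 37 C; LiveBLAzer 2 h RT dark; fluorescence readout.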

[18] = p53 small molecule agonists, cell-based qHTS assay with rat liver microsomes (AID 1963578)
Procedure, shortened: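 Rat liver microsome activation: microsomes 0.5 mg/mL, NADPH 0.5 mg/mL final; p53RE-bla cells, 16 h 37 C; LiveBLAzer readout, 2 h RT dark.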

[19] = p53 small molecule agonists, cell-based qHTS assay (AID 1963582; active = well fitted activation curve with a large enough effect in the signal ratio in the repeat runs, not every such curve was filed as active; the % refers to the signal ratio)
Procedure, shortened: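 Reporter line: p53RE-bla. Pre-incubation 5 h, 37 C, 5% CO2; compound (DMSO, pin tool) 16 h, 37 C; B/G FRET substrate 2 h RT; fluorescence intensity read.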

[20] = molecular target: Beta-2 adrenergic receptor (Homo sapiens) (UniProt P07550); assay: Adrenergic beta2 receptor (ADRB2) small molecule agonists, cell-based qHTS assay (AID 1963593);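 also: CHO cells stably overexpressing human ADRB2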
Procedure, shortened: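 CHO cells stably over-expressing ADRB2 were plated overnight at 37C, then dosed with compounds plus a stimulation mix containing 100uM IBMX and 25uM Ro-20-1724 for 0.5hr at room temperature. cAMP was measured by HTRF competition, 1hr.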

Measured: Potency

C=COC(C)=O
inactive: [1] | [2] | [3] | [4] | [5] | [6] | [7] | [8] | [9] | [10] | [11] | [12] | [13] | [14]

O.O.O.O.O.O.O=S(=O)([O-])[O-].[Ni+2]
inactive: [1] | [2] | [3] | [4] | [5] | [15] | [16] | [7] | [8] | [9] | [10] | [11] | [12] | [13] | [14]

CCOC(=O)CCl
inactive: [1] | [2] | [3] | [4] | [5] | [6] | [15] | [16] | [7] | [9] | [10] | [12] | [14]

S=C=Nc1ccccc1
inactive: [1] | [2] | [3] | [17] | [18] | [5] | [6] | [15] | [19] | [16] | [7] | [8] | [9] | [10] | [12] | [13] | [14]

CC(O)CCl (stereo not drawn)
inactive: [1] | [2] | [3] | [4] | [5] | [15] | [16] | [7] | [8] | [9] | [10] | [11] | [14]

C#CCN1C(=O)COc2cc(F)c(N3C(=O)C4=C(CCCC4)C3=O)cc21
inactive: [1] | [2] | [3] | [4] | [5] | [6] | [15] | [16] | [7] | [11] | [12] | [20] | [13] | [14]

[Cl-].[Cl-].[Cl-].[Yb+3]
inactive: [1] | [2] | [3] | [4] | [5] | [6] | [16] | [8] | [9] | [10] | [11] | [12] | [20] | [13] | [14]

CC(=O)Nc1ccc2c(c1)Cc1ccccc1-2
inactive: [1] | [2] | [3] | [4] | [5] | [6] | [15] | [11] | [12] | [20] | [13] | [14]

CCOP(=S)(OCC)Oc1ncn(-c2ccccc2)n1
inactive: [1] | [2] | [3] | [4] | [6] | [15] | [19] | [16] | [8] | [9] | [12] | [13] | [14]

COP(=S)(OC)Oc1cc(Cl)c(Br)cc1Cl
active: [5] 45.8 µM
inactive: [1] | [2] | [3] | [4] | [6] | [15] | [16] | [7] | [8] | [9] | [11] | [12] | [20] | [13] | [14]

C=CCN1CC[C@]23c4c5ccc(O)c4O[C@H]2C(=O)CC[C@@]3(O)[C@H]1C5
inactive: [1] | [2] | [3] | [4] | [5] | [6] | [15] | [10] | [11] | [12] | [13]

CCCCn1cc[n+](C)c1 (tested in a mixture with another compound)
inactive: [1] | [2] | [3] | [4] | [5] | [6] | [15] | [8] | [9] | [10] | [11] | [12] | [14]

COP(=S)(OC)Oc1nc(Cl)c(Cl)cc1Cl
inactive: [1] | [2] | [3] | [4] | [5] | [6] | [19] | [16] | [7] | [8] | [9] | [12] | [20] | [13] | [14]

CO/C=C(/C(=O)OC)c1ccccc1Oc1cc(Oc2ccccc2C#N)ncn1
active: [1] 6.11 µM
inactive: [2] | [3] | [4] | [7] | [8] | [9]

From PubChem BioAssay (Tox21)
